ELG1 DNA repair – ELG1-dependent DNA repair inhibition. HEK293T ELG1-luciferase reporter, luminescence, 16 h; DNA damage induced by 5-fluorouridine. Potency, µM (doses to about 46.1 µM), for the others: at the top dose activity change, negative = inhibition, usual class: inhibitors. 330,000 tested, 2.3% active. AID 504467; further: potency means the concentration at half of the fitted maximal effect; nearly all actives have a fitted effect of over 55% in size
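Reporter activity after DNA damage by 5-fluorouridine is monitored. Compound-treated cells incubate 16 hr at 37 °C, then ONE-Glo is added for 30 min before luminescence reading.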
IL1B secr inh – inhibitors of inflammasome signaling (IL-1 beta secretion); activity change, % at 57.5 µM; 360,000 tested, 4.7% active; THP-1 LPS/ATP IL-1B secretion, AlphaLISA, 16 h; active compounds read low; in the data active means activity change below about -50%; inconclusive means mostly about -30% to -49%
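Secreted IL-1B measured by AlphaLISA bead assay after 16 h compound exposure of THP-1 cells; compounds (final up to 57.5 uM) added 1 h before LPS (250 ng/mL) and ATP (1.25 mM) stimulation; lower signal means less secretion.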
TDP1 cell CPT – growth inhibition of DT40 Tdp1-/-;hTDP1 cells with camptothecin (screen for TDP1 inhibitors). chicken DT40 Tdp1-/-;hTDP1 cells + 20 nM CPT, ATP luminescence, 48 h. 420,000 tested, 12% active. Potency, µM (highest dose often 46.2 µM), without a hit: top-dose activity change, negative = growth inhibition, hits mostly inhibitors; further: potency means the concentration at half of the fitted maximal effect; nearly all actives have a fitted effect of over 55% in size
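Cell growth measured by CellTiter-Glo luminescence after a minimum 48 h, 37 C compound exposure with 20 nM CPT in Tdp1-knockout DT40 cells stably expressing hTDP1, seeded 400/well; qHTS titration format.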
TDP1 block – inhibitors of human tyrosyl-DNA phosphodiesterase TDP1. 350,000 tested, 0.28% active. recombinant TDP1, AlphaScreen DNA substrate cleavage. Potency, µM (titrated, usually from 130 µM), without a hit: top-dose activity change, negative = inhibition, actives largely listed as inhibitors. AID 485290; further: potency means the concentration at half of the fitted maximal effect; nearly all actives have a fitted effect of over 40% in size
Target sequence (Q9NUW8 whole entry, looked up): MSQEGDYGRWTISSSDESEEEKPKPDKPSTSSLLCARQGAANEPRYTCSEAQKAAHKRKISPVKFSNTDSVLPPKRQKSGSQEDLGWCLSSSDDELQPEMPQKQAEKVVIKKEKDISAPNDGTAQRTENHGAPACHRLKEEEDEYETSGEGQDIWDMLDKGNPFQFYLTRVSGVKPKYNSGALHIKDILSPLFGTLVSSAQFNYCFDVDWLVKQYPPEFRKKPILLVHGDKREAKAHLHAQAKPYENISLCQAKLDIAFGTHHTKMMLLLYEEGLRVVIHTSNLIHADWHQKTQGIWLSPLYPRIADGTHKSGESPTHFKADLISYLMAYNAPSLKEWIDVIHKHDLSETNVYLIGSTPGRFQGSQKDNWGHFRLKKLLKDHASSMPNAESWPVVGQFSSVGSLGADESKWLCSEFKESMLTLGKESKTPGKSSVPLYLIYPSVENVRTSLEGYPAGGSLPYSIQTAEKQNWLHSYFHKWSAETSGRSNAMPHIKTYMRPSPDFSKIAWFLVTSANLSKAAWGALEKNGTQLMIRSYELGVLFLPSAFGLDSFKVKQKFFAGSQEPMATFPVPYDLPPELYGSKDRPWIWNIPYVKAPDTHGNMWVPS
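AlphaScreen read-out: signal falls as enzyme removes the 3' tyrosine-FITC from a 5'-biotinylated DNA oligo (15 nM, 5 min, RT). Enzyme was E. coli-made recombinant Tdp1 at 1 nM, exposed to compound for 15 min beforehand; beads 10 ug/ml, 10 min.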
Giardia killer – Giardia lamblia killing | activity change, % at 7.66 µM, hits read low | AID 540267 | Giardia lamblia trophozoite viability | 340,000 tested, 0.15% active; in the data active means activity change below about -80%; inconclusive means between about -30% and that limit;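 further: parasites exposed to compound for two days anaerobically before the ATP read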
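Killing of trophozoites was scored by loss of ATP luminescence after a 48 hrs anaerobic exposure to compounds at 37 deg C, using 100 cells per well.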
TDP1 cell noCPT – qHTS for Inhibitors of human tyrosyl-DNA phosphodiesterase 1 (TDP1): qHTS in cells in absence of CPT. 420,000 tested, 15% active. Potency, µM (highest dose often 46.2 µM), for inactives: at the highest dose activity change, negative = growth inhibition, most hits filed as inhibitors. DT40 Tdp1-/- hTDP1 cells, no CPT, ATP luminescence, 48 h; further: potency means the concentration at half of the fitted maximal effect; nearly all actives have a fitted effect of over 55% in size
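Cells were dispensed at 400 per well, compounds added by pin tool, plates incubated ≥48 hr at 37 °C, then CellTiter-Glo added for 30 min at room temperature before luminescence reading. Line: DT40 Tdp1-/- complemented with hTDP1; camptothecin omitted.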
Numbers without * were called inactive; i = inactive; ? = inconclusive; . = no result shown; ! = a repeat was not active; [ ] = dose if it differs, or a comment. In the library only some 19% were active in any assay of this set; here they are far more common. Unless noted, the call rests on the fitted dose curve; in most records, active means well fitted curve in the direction sought with a large enough effect; inconclusive means small, poorly fitted or top-dose-only effect, or another doubt; inactive means no such curve, though single readings can be large; an effect the other way counts as inactive or inconclusive. On the % scale 0 is the no-effect control and ±100 the full control effect.

SMILES	ELG1 DNA repair	IL1B secr inh	TDP1 cell CPT	TDP1 block	Giardia killer	TDP1 cell noCPT
Cc1sc(=NC(=O)c2ccco2)n(C)c1-c1ccc(Cl)cc1	?	-16	12µM*	-3%	-8	12µM*
COc1ccc(Cn2nnc(C(=O)Nc3ccc4c(c3)OCCO4)c2N)cc1Br	?	0	18µM*	-2%	27	2.6µM*
COc1cccc(/C=N/NC(=O)CNC(=O)c2cccs2)c1O	?	112	5.8µM*	6%	-2	9.2µM*
CC(C)NC(=S)N/N=C/c1ccc(C(C)(C)C)cc1	?	-68*	13µM*	5%	-1	10µM*
Cc1ccc(Cn2c(O)c(N=NC(=S)Nc3ccccc3F)c3cc(S(=O)(=O)N4CCOCC4)ccc32)cc1	?	-12	3.7µM*	9%	-5	2.1µM*
CCN1C(=O)/C(=C\c2cccs2)C(C(=O)OC)=C1C	?	-28	1%	2%	-14	?
O=c1[nH]cnc2nc(-c3ccccc3)c(-c3ccccc3)nc12	11%	41	1.5µM*	5%	-7	2.9µM*
COc1cc(-c2nnc(-c3ccc(S(=O)(=O)c4ccccc4)cc3)o2)cc(OC)c1OC	?	16	12µM*	-6%	6	12µM*
Cc1ccc(NC(=O)CN2C(=O)C3(SCC(=O)N3c3cccc(Cl)c3)c3ccccc32)cc1C (stereo not given)	.	.	?	0%	.	?
CCCNC(=O)[C@H]1O[C@@H]1C(=O)N[C@H](C(=O)N1CCC[C@H]1C(=O)OC)[C@@H](C)CC	.	.	1.9µM*	1%	.	2.4µM*
Cc1ccc(-c2nc3c4ccccc4n(CC(=O)NCc4ccc(F)cc4)c(=O)n3n2)cc1	.	.	13%	5%	.	-17%
COc1ccc(N=C2SC(CC(=O)Nc3ccccc3)C(=O)N2Cc2ccccn2)cc1 (stereo not given)	?	-67*	29µM*	12%	-28	23µM*
C=C(C)C1Cc2c(C)nn(-c3nc(C)cc(C)n3)c2C1 (stereo not given)	-9%	-11	2.3µM*	8%	-10	4.6µM*
COc1ccc(-c2nnc3n2N=C(c2ccccc2OC)CS3)c(OC)c1	.	.	.	9%	.	.
C[C@H]1CN([C@@H](C)CO)C(=O)CCCn2nncc2CO[C@@H]1CN(C)S(=O)(=O)c1ccc(Oc2ccccc2)nc1	.	-3	-15%	.	.	-22%
O=C(O)c1ccccc1CSc1nc2ccccc2[nH]1	?	-3	24%	6%	-13	-2%
O=C(CCNc1cccc(Cl)c1)c1ccco1	10%	4	7.3µM*	5%	-8	8.2µM*
NC(=O)c1ccsc1NC(=O)COC(=O)Cc1ccccc1Cl	-9%	-12	-23%	0%	2	0%
Cn1c(=O)c(=O)n(C)c2cc(N3CCOCC3)c(NS(=O)(=O)c3ccc(Cl)cc3)cc21	.	.	?	3%	.	?
O=C(COC(=O)/C=C/c1ccc(F)cc1)Nc1ccc(Cl)cn1	9%	-1	18%	3%	-6	-6%
C=C(CC[C@@H](O)C(C)(C)O)[C@H]1CC[C@]2(C)[C@@H]1CCC1[C@@]3(C)CCC(=O)C(C)(C)C3CC[C@]12C (stereo not given in full)	11%	36	?	0%	0	?
CC(C)(C)NC(=O)CN(Cc1cccs1)C(=O)C1COc2ccccc2O1 (stereo not given)	-4%	-9	-25%	3%	-2	-24%
Cc1cccc(NC(=O)CN2CCN(C(=O)c3ccc(OCc4cn5ccccc5n4)cc3)CC2)c1C	?	?	18µM*	45µM*	23	9.2µM*
O=C(CCNS(=O)(=O)c1ccccc1)NNC(=O)C1COc2ccccc2O1 (stereo not given)	1%	6	12%	-3%	-5	-4%
Cc1ccc(N(Cc2ccccc2)C(=O)c2ccc(F)cc2)cc1	-2%	-28	21µM*	6%	-11	?
SMILES	ELG1 DNA repair	IL1B secr inh	TDP1 cell CPT	TDP1 block	Giardia killer	TDP1 cell noCPT
O=C(Cc1cccs1)Nc1ccc(F)c(F)c1	7%	2	-11%	.	16	-5%
CCN(C(=O)COC(=O)c1ccc([N+](=O)[O-])o1)c1cccc2ccccc12	-3%	-4	-28%	5%	?	-5%
Cc1ccc(C(=O)N2CCN(c3ccc(NC(=O)c4ccc5c(c4)OCCO5)cc3)CC2)cc1	?	.	16µM*	5%	-12	?
O=C(NCc1nc2ccccc2[nH]1)C1=C[C@@H](c2ccc(Br)cc2)C[C@@H](OCc2ccc(CO)cc2)O1	0%	0	9.2µM*	5%	17	18µM*
Cc1ccc(/C=N/Nc2cc(C)nc(N3CCOCC3)n2)cc1	?	-7	10%	6%	-8	?
CCCCCn1c(Sc2nc3ccccc3s2)nc2c1c(=O)[nH]c(=O)n2C	21µM*	-8	16µM*	4%	-6	?
O=C(CSc1ccccn1)NC1CCCc2c1cnn2-c1ccccc1F (stereo not given)	.	24	-26%	.	.	16µM*
O=C(C1CCCN(S(=O)(=O)c2ccc(Br)s2)C1)N1CCN(c2cccc(Cl)c2)CC1 (stereo not given)	.	.	16µM*	-11%[12.3 µM]	.	21µM*
CCCNC(=O)Nc1nc2ccccc2s1	?	-17	-25%	.	-26	4%
COc1ccc(OC)c(Nc2c3ccccc3nc3ccccc23)c1	12µM*	-84*	5.2µM*	.	4	6.5µM*
CCCc1nc(SC)ncc1C(=O)N1CCN(c2ccc(Cl)cc2)CC1	.	.	?	1%	.	23µM*
Cc1ccc(N(CN2CCCC2=O)C(=O)c2ccc(C)c(C)c2)cc1	-4%	-21	8.2µM*	-1%	5	7.3µM*
Cc1ccccc1Cn1c(C)c(CNCCCc2ccccc2)c(C(=O)O)c1C	.	.	?	10%	.	?
Cc1cc2nc(CCN3CCOCC3)n(S(=O)(=O)c3ccc(C(C)(C)C)cc3)c2cc1C	21µM*	11	18µM*	2%	6	?
COCCOC(=O)c1c(C)n(C)c2ccc(OC(=O)c3ccco3)cc12	?	-8	-12%	2%	4	-21%
CN(C)c1ccc2cc(S(=O)(=O)O)cc(O)c2c1	.	-22	?	.	9	-9%

Source: PubChem
